Structures are written as SMILES. Results filed as inconclusive are left out. A number with no mark means an inactive call. Calls of active or inactive are those of the source. Calls follow the shape of the dose curve; as a rule, active = well fitted inhibition curve with a large enough effect in the signal ratio in the repeat runs (not every such curve was filed as active); inconclusive = weak or mixed curves, or effect the other way; inactive = no such curve, though single readings can be large or run the other way; the % refers to the signal ratio.
% is scaled to controls: 0 for no effect and ±100 for the full control effect.

Chain of Vitamin D3 receptor (Homo sapiens) (P11473 whole entry, looked up): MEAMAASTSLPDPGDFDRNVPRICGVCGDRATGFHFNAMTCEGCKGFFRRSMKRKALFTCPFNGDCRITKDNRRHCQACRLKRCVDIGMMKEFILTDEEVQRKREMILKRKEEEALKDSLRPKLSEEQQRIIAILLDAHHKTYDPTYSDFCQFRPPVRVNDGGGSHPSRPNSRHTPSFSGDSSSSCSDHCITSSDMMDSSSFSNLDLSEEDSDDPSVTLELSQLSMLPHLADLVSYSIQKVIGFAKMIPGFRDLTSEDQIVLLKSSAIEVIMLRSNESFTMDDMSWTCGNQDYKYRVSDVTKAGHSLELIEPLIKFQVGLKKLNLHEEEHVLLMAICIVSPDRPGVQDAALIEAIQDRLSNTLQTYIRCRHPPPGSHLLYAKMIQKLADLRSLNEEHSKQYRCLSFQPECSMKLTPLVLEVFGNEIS

The assay deals with Vitamin D3 receptor (Homo sapiens) (UniProt P11473). The assay is described as follows: qHTS assay to identify small molecule antagonists of the vitamin D receptor (VDR) signaling pathway (AID 743223). The note with it: VDR-UAS-bla HEK293T, beta-lactamase FRET ratio, 16 h; series mostly up to 61 µM. Put shortly:
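After VDR-bla cells are plated and left 4 h at 37C, DMSO-dissolved compounds and 3 nM (final) calcitriol agonist are added. Incubation continues 16 h at 37C; FRET beta-lactamase substrate then develops 2 h at room temperature.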
A general note: Quantitative high-throughput screening tests each substance at several concentrations.
Regarding `COc1ccc(-c2cc(=O)c3c(O)cc(O[C@@H]4O[C@H](CO[C@@H]5O[C@@H](C)[C@H](O)[C@@H](O)[C@H]5O)[C@@H](O)[C@H](O)[C@H]4O)cc3o2)cc1O`, the outcome was inactive.

Regarding `COC(=O)[C@@H]1[C@H]2C[C@H]3c4[nH]c5ccccc5c4CCN3C[C@@H]2CC[C@@H]1O`, the outcome was inactive.

Turning to `Cc1cccc(OCC(O)CNC(C)(C)C)c1C` (stereo unspecified), the outcome was inactive.

On to `C=C(C)C1CCC(C)(O)CC1` (stereo unspecified), for which the outcome was inactive.

Turning to `O=C1O[C@@H]2[C@@H](O)[C@H](O)O[C@@H]2[C@H]1O`, the outcome was inactive.

As for `Cc1ccc(C=O)cc1C`, the result was inactive.

Take `CC1=C(C(=O)O)N2C(=O)[C@@H](NC(=O)[C@H](N)c3ccc(O)cc3)[C@H]2SC1`: the outcome was inactive.

For `CC(COC(C)(C)C)OCCCO` (stereo unspecified), the result was inactive.

For `O=C(O)c1cc(Cl)cc([N+](=O)[O-])c1Cl`, the result was inactive.

For the molecule `O=C(CCNNC(=O)c1ccncc1)NCc1ccccc1`, the outcome was inactive.

Turning to `COc1cc(NS(=O)(=O)c2ccc(N)cc2)nc(OC)n1`, the result was inactive.

As to `O=S(=O)(O)CCN1CCN(CCO)CC1`, the result was inactive.

In the case of `c1ccc2nccnc2c1`, the result was inactive.

Consider `CCCCCCCCCCl`, for which the outcome was inactive.

In the case of `CCC(C)(CCC(C)C)C(=O)O` (stereo unspecified), the outcome was inactive.

With `O=C(NCCc1c[nH]c2ccccc12)c1cccnc1`, the result was inactive.

With `CCOCCOC(=O)/C=C/c1ccc(OC)cc1`, the outcome was inactive.

Consider `CN1CCN(CC(=O)N2c3ccccc3C(=O)Nc3cccnc32)CC1`, for which the activity change, negative = inhibition is -1.37% [at 6.95 µM].

Consider `FC(F)(F)c1ccccc1-n1ccnc1`, for which the result was inactive.

For `CCC(CC)CO`, the outcome was inactive.

As to `COc1cc2c(cc1OC)[C@@H]1CC(=O)[C@@H](CC(C)C)CN1CC2`, the outcome was inactive.

These data come from PubChem BioAssay (Tox21).
